An excerpt weighted towards active compounds, which were near 3.4% of everything screened.
PGC1a acetyl inh – inhibitors of PGC1a acetylation signal, primary screen, cell-based, U2OS, AlphaScreen, inhibitor mode; 350,000 tested, 0.17% active; inhibition, % at 15.6 µM; AlphaScreen anti-acetyl-lysine; with virally co-expressed GCN5 acetyltransferase;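 active means every replicate shows inhibition of at least 40%; inconclusive means mean inhibition at least 40% but some replicate below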;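 further: 0% = neutral control wells and 100% = positive control wells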
rRNA inh HTS – reduced GFP signal of wild-type E. coli, primary screen, bacterial rRNA inhibitor project, GFP/RFP fluorescence, OD600, single point; E. coli WT GFP vs humanized-ribosome RFP mutants, 24 h; stronger effect = lower value; DMSO median 0, no signal -100; GFP signal change (wild-type ribosome), % (concentration not given with the values); 350,000 tested, 1.6% active; AID 720706, 2013;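 active means significant combined selectivity score with lowered wild-type GFP, culture density cut under 30%, mutant RFP and density less affected; inactive means any of these conditions unmet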
SIRT5 block – SIRT5 desuccinylase inhibitors, primary screen, biochemical, fluorescence imaging, single point, set 5; NAD-dependent protein deacylase sirtuin-5, mitochondrial (Homo sapiens), Q9NXA8; Purified SirT5, succinyl-peptide AMC, trypsin-coupled fluorescence; inhibition, % at 15 µM; 330,000 tested, 1.1% active; in the data active means inhibition above about 15%; inconclusive means no clear call, values can overlap the other calls
Target sequence (Q9NXA8 whole entry, looked up): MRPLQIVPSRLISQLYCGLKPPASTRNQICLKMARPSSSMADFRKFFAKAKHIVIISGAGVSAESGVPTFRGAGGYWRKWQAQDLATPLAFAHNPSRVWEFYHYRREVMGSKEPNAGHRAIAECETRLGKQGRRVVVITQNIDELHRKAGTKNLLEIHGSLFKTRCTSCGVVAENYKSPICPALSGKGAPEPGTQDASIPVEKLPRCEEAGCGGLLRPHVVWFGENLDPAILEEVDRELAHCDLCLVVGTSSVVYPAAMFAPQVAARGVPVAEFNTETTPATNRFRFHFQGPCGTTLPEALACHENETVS
EWS-Fli inh – EWS/Fli-driven NR0B1 reporter inhibitors, primary screen, A673 cells, NR0B1 luciferase, luminescence, MLPCN library; viability-normalised; inhibition, % at 12.6 µM; 350,000 tested, 0.67% active; AID 651661, 2012;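 active means mean inhibition of at least 50% after viability correction, with every replicate also passing that limit; inconclusive means mean reaches 50% but only one of two replicates passes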;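 further: firefly luciferase signal divided by Alamar Blue viability fluorescence both relative to DMSO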
PAX8 reporter – inhibitors of PAX8-driven TPO luciferase reporter, primary screen, RMG-I cells, single concentration. SteadyGlo, 24 h. inhibition, % at 12.6 µM. 360,000 tested, 1.2% active. AID 652154, 2013;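 active means mean replicate inhibition at least 60% with every replicate also reaching 60%; inconclusive means only one of the two criteria is met; inactive means mean below 60% and not all replicates reaching 60%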;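 further: luciferase light reporting Pax8 driven TPO promoter activity; plate controls were median of neutral control wells for no effect and mitoxantrone controls for full effect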
LGR2 antag – inhibitors of bursicon-induced LGR2 CRE-luciferase signal, primary screen, cell-based, HEK293, CRE-luciferase reporter, bursicon stimulation | Drosophila bursicon receptor LGR2 (rickets) | bursicon-stimulated, 4 h | inhibition, % at 9.99 µM | 380,000 tested, 0.35% active | AID 720647, 2013;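 active means drop in luminescence signal, shown as inhibition above about 50% in the replicate tests, limit read from the data, passing the limit was not always enough; inconclusive means probably only some replicates passing the limit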;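 further: agonist challenge used bursicon conditioned medium at about half maximal strength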
Active calls of the source: *; ? = inconclusive; . = not tested or not shown.

SMILES	PGC1a acetyl inh	rRNA inh HTS	SIRT5 block	EWS-Fli inh	PAX8 reporter	LGR2 antag
CC(C)NC(=O)N[C@@H]1C[C@@H]2O[C@H](CO)CC[C@@H]2O[C@@H]1CCc1ccc(-c2ccc(F)cc2)cc1	.	.	4	-1	-3	.
O=C(NC1=NCCS1)c1sc2ccccc2c1Cl	8	-31*	-1	-79	.	-33
CC(C)NC(=O)N(C)C[C@H]1Oc2c(NS(=O)(=O)c3cccs3)cccc2C(=O)N([C@@H](C)CO)C[C@H]1C	-5	2	.	-3	.	-31
CC1=C(C(=O)OCc2ccccc2)C(c2ccccc2Br)NC(=O)N1 (centres undefined)	-9	-34*	0	15	23	1
CCOC(=O)CSc1nc2cc(OCC)ccc2cc1C#N	.	-1	21*	.	.	-104
C[C@@H]1CN([C@@H](C)CO)C(=O)c2cc(-c3cccnc3)cnc2O[C@@H]1CN(C)C(=O)C1CCCCC1	-1	5	.	3	.	-7
C[C@H](CO)N1C[C@H](C)[C@H](CN(C)S(=O)(=O)c2ccccc2)Oc2ccc(NC(=O)Nc3ccc(C(F)(F)F)cc3)cc2CC1=O	5	7	-1	61*	16	10
COC(=O)[C@]12C[C@H](CC(=O)N3CCN(C(=O)c4ccco4)CC3)C(=O)N(Cc3ccccc3)C1=C[C@H](C(C)(C)C)O[C@@H]2C	.	-3	.	6	74*	.
COc1ccc2c3c([nH]c2c1)[C@H](CO)N(C(=O)NC(C)C)CC31CN(C(=O)NC2CCCC2)C1	0	1	.	-5	.	-11
O=C(C1CCCC1)N1CC(=O)N2[C@H](C1)[C@@H](c1ccc(C#CCc3ccccc3)cc1)[C@@H]2CO	-14	-9	2	-2	.	19
CCNC(=O)C[C@@H]1C=C[C@H](NS(=O)(=O)c2ccc(F)cc2)[C@H](CO)O1	12	1	-1	0	1	4
COc1ccc2c3c(n(C)c2c1)[C@H](CO)N(CC1CC1)CC31CCN(C(=O)CC2CC2)CC1	.	0	.	.	.	.
CO[C@H]1CN(C)C(=O)c2ccc(NS(=O)(=O)CC(F)(F)F)cc2OC[C@H](C)N(CC2CCCCC2)C[C@@H]1C	1	-2	13	-12	-1	6
CC(C)(C)NC(=O)c1ccc(Sc2ccccc2)c([N+](=O)[O-])c1	81*	.	.	.	.	18
C[C@H](CO)N1C[C@H](C)[C@H](CN(C)S(=O)(=O)c2ccc(Cl)cc2)Oc2ccc(NC(=O)CCC(F)(F)F)cc2CC1=O	5	-4	-3	59*	34	24
CCC(=O)Nc1ccc2c(c1)C(=O)N(C)C[C@@H](OC)[C@@H](C)CN(C(=O)c1cnccn1)[C@@H](C)CO2	-6	0	3	-2	18	15
Cc1nnc(NC(=O)CSc2ncc(-c3ccccc3)[nH]2)s1	88*	6	7	-21	-42	-16
CCCC[C@@H]1CNCCN1CCc1cccc2ccccc12	.	-20*	-1	16	4	-5
C[C@@H]1C=CCCO[C@]12C(=O)N(Cc1ccccc1C(F)(F)F)c1ccccc12	.	-9	18*	-13	-29	3
NC(=O)[C@H]1CC2(CC(c3cccc(NC(=O)COc4ccc(Cl)cc4)c3)=NO2)CN1C(=O)C(c1ccccc1)c1ccccc1 (some centres undefined)	-8	9	0	10	89*	-2
COc1cc(-c2cnc3c(NC=O)cc(-c4ccccc4)cn23)cc(OC)c1OC	-105	5	-2	59*	92*	-48
CC(=O)N1CCN(c2ccc(NC(=O)c3ccc([N+](=O)[O-])o3)cc2Cl)CC1	.	2	0	50	102*	26
COc1ccc(CSCC(=O)N/N=C/c2ccccc2OCc2ccccc2)cc1	3	.	.	.	.	.
C[C@@H]1CCCCO[C@@H](CN(C)Cc2ccc(C(F)(F)F)cc2)[C@H](C)CN([C@@H](C)CO)C(=O)c2cc(NC(=O)NC3CCCCC3)ccc2O1	-11	3	1	0	78*	0
CCS(=O)(=O)N1C[C@@H](C)[C@H](OC)CN(C)C(=O)c2ccc(NC(=O)Nc3ccccc3Cl)cc2OC[C@H]1C	-5	-1	0	-4	.	-15
SMILES	PGC1a acetyl inh	rRNA inh HTS	SIRT5 block	EWS-Fli inh	PAX8 reporter	LGR2 antag
COc1ccc(CN(C)C[C@@H]2OCCCC[C@H](C)Oc3ccc(NC(=O)Nc4ccc(C(F)(F)F)cc4)cc3C(=O)N([C@@H](C)CO)C[C@@H]2C)cc1	1	3	9	83*	-26	.
Cc1ccc(S(=O)(=O)N(C)C[C@H]2OCCCC[C@H](C)Oc3ccc(NS(=O)(=O)c4c(C)noc4C)cc3C(=O)N([C@@H](C)CO)C[C@@H]2C)cc1	3	-2	7	9	-22	-4
COc1cc([N+](=O)[O-])cc(/C=N\NC(=O)C2COc3ccccc3O2)c1O (centres undefined)	.	-20*	2	6	15	10
CN(C[C@H]1N[C@@H](CO)[C@@H]1c1ccc(-c2cccc(F)c2)cc1)S(C)(=O)=O	5	2	0	14	100*	-5
COc1cccc(Cn2c(NCc3cccnc3)nc3c2c(=O)n(C)c(=O)n3C)c1	71*	.	.	.	.	.
CCCC(=O)Nc1ccc2c(c1)C(=O)N(C)[C@@H]1CC[C@@H](CC(=O)NCCc3ccncc3)O[C@@H]1CO2	-5	1	-8	-10	1	15
COc1ccc(OC)c(C2CC(c3ccccc3)=NN2C(=S)Nc2ccccc2)c1 (centres undefined)	.	8	-7	52*	15	-21
C[C@@H]1CN([C@@H](C)CO)C(=O)c2cc(-c3cccnc3)cnc2O[C@@H]1CN(C)Cc1ccccc1	-1	5	.	-6	.	13
O=C1CCCN1c1ccc(N2CCCC2=O)cc1	.	11	-3	18	-21	.
O=C(c1cc(COc2ccc(F)cc2F)on1)N1CC[C@@H]2CCCC[C@H]2C1	.	8	-3	.	-9	13
O=C(C[C@@H]1CC[C@H](NC(=O)Nc2cc(F)ccc2F)[C@@H](CO)O1)Nc1ccccc1	-6	-3	7	1	.	23
CC(C)NC(=O)N(C)C[C@H]1Oc2cc(-c3cccnc3)ccc2S(=O)(=O)N([C@H](C)CO)C[C@H]1C	7	3	-5	-9	.	-13
C[C@H]1CN([C@@H](C)CO)S(=O)(=O)c2ccc(C3=CCCCC3)cc2O[C@H]1CN(C)S(=O)(=O)c1ccc(F)cc1	-18	-1	27*	33	.	9
C/C(=N\NC(=S)NC1CCCCC1)c1c(F)cccc1F	.	-56	-1	30	-8	12
C[C@@H]1CN([C@@H](C)CO)C(=O)Cc2cc(NS(=O)(=O)c3cccs3)ccc2O[C@@H]1CN(C)Cc1ccc(Oc2ccccc2)cc1	-5	1	3	20	20	9
O=C1C(=O)c2cccnc2-c2ncccc21	.	-52	5	42	107*	100*
O=S(=O)(c1ccc(F)cc1)N1CCCCN2[C@H](CO)[C@H](c3ccc(-c4ccccc4F)cc3)[C@@H]2C1	0	.	20*	2	53	.
CC(C)CC#Cc1ccc2c(c1)O[C@@H](CN(C)C(=O)NC1CCCC1)[C@@H](C)CN([C@@H](C)CO)S2(=O)=O	-10	-3	16*	9	.	24
